# Calb biofilm kill: clotrimazole potentiators killing Candida biofilms, primary screen, with clotrimazole, Alamar Blue. C. albicans biofilm + clotrimazole. inhibition, % at 6 µM. 85,000 tested, 0.14% active;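 active means inhibition above 20%; inactive means inhibition below 20%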;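 further: preformed 24 hr biofilms exposed to compound for 48 hr; 0% = biofilm without compound and 100% = blank killed by clotrimazole plus chlorhexidine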
# MRP1 act: H69AR viability gain despite doxorubicin, primary screen, MRP-1 activator project, H69AR cells, CellTiter-Glo; viability rescue; viability increase, % at 10 µM; 140,000 tested, 0.61% active;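 active means viability gain under doxorubicin at or above a set limit, the compound median plus 3 SD, cut at about 4.7% in these data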;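 further: MRP-1 overexpressing cells given doxorubicin 25 µM after compound pretreatment; 18-22 h compound pretreatment then 72 h with doxorubicin before readout; 0% = doxorubicin-only wells and 100% = vehicle-treated cells without doxorubicin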
# Smad3 FoxH1 inh: Smad3/FoxH1 peptide binding inhibitors, primary screen, biochemical, TR-FRET | TR-FRET Smad3/Dy647-FoxH1 peptide binding, europium anti-His | 88,000 tested, 0.29% active | inhibition, % at 25 µM;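 active means compounds that reduce the energy-transfer binding signal between the protein and its labelled peptide by more than half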;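 further: 0% = Smad3 plus labelled peptide maximal FRET and 100% = peptide-only background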
# Target sequence (P84022 whole entry, looked up): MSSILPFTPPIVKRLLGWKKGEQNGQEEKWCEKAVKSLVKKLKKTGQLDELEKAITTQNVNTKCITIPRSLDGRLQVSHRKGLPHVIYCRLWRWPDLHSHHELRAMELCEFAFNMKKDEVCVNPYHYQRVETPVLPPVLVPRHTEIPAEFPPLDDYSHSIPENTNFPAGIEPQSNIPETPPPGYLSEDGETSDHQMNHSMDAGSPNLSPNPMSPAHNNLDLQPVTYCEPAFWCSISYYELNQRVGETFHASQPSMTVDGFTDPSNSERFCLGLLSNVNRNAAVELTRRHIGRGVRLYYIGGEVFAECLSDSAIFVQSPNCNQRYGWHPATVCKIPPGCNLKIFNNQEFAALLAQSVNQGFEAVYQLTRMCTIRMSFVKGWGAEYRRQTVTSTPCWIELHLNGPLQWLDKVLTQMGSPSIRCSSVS
# MRP resist rev: reversal of MRP1-mediated doxorubicin resistance, primary screen, H69AR cells, doxorubicin co-treatment. H69AR cells + 2 uM doxorubicin, CellTiter-Glo, 72 h. AID 602, 2007. differential viability (reversal), % at 10 µM. 85,000 tested, 0.04% active;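 active means viability drop by adding the cancer drug above about 55%, with treated viability meeting a 40% cutoff, limit read from the data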;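 further: viability without doxorubicin minus viability with 2 µM doxorubicin for each compound; larger differential means the compound sensitizes cells more to doxorubicin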
# Starred values were filed as active, the others as inactive; / = not tested or not shown; [ ] = dose if it differs, or a comment. This is a sample that favours compounds with a hit; in the whole collection about 0.83% have one here.
SMILES,Calb biofilm kill,MRP1 act,Smad3 FoxH1 inh,MRP resist rev
CCCCC[CH2][Hg][n+]1c[nH]c2nc(N)[nH]c(=S)c21,/,/,8,/
COC(=O)[C@@H]1C(=O)[C@H](C(=O)OC)[C@@H]2CC[C@H]1N2C,/,/,-3,/
CO[C@H]1[C@H](O)[C@@H](O[C@@H]2[C@@H](Oc3cccc4c(O)c5c(=O)oc6ccc(C)c7c(=O)oc(c34)c5c67)O[C@@H](C)[C@H](O)[C@H]2O)O[C@@H](C)[C@@H]1O,/,/,-3,/
CSC1=NP(=S)(SC)N2CCCC2=C1C#N (stereo not drawn),4,29*,0,-10
CCC(C)NC(=O)c1c(N)n(CCCOC)c2nc3ccccc3nc12 (stereo not drawn),9,-4,52*,-32
C[C@]12CC[C@H](O)C[C@@H]1CC[C@H]1[C@H]2CC[C@]2(C)[C@@H]1CC[C@H]2C(=O)C[C@H](O)C(F)(F)F,/,/,0,/
C[C@]12Cc3cnc(-c4ccccc4)nc3C[C@@H]1CC[C@H]1[C@H]2CC[C@@]2(C)[C@H]1CC[C@]2(C)O,/,/,-2,/
CCN(CC)P(=O)(NC(=O)C(Cl)(Cl)Cl)N(CC)CC.[Cl-].[Cl-].[Cl-].[Nd+3],4,-1,67*[fluorescence artefact?],-8
CC1=C2C(=O)[C@H]3[C@@H](CC=C4C[C@@H](O)CC[C@@]43C)[C@@H]2CC[C@@]12O[C@@H]1C[C@H](C)CN[C@H]1[C@@H]2C,/,/,7,/
C[C@H](O)[C@H]1CC[C@H]2[C@@H]3CCC4=CC(=O)CC[C@]4(C)[C@H]3CC[C@]12C,/,-2,/,/
C[N+]1([O-])[C@@H]2CC(OC(=O)[C@@H](CO)c3ccccc3)C[C@H]1[C@H]1O[C@H]12 (stereo partly drawn),/,/,22,/
CC(=O)O[C@H]1CC[C@H]2[C@H]3CCC4=C[C@@H](C5SCCS5)[C@H](OC(C)=O)C[C@]4(C)[C@@H]3CC[C@]12C,/,/,98*,/
COc1cc2c3cc1Oc1cc(ccc1O)C[C@@H]1c4c(cc(OC)c(O)c4Oc4ccc(cc4)C[C@H]3N(C)CC2)CCN1C,/,-4,/,/
COC(=O)CSC1=NP(=S)(SCC(=O)OC)N2CCCC2=C1C#N (stereo not drawn),6,-2,14,-12
CC[C@H]1CN2CCc3cc(OC)c(OC)cc3[C@@H]2C[C@@H]1C[C@H]1NCCc2c1[nH]c1ccc(O)cc21,/,/,4,/
NNc1c(C(N)=O)c2c(N)ncnc2n1[C@H]1O[C@H](CO)[C@@H](O)[C@@H]1O,/,/,9,/
N#CS.N=C=S.N=C=S.[Cu].[NH2-].[NH2-].[NH2-].[NH2-].c1ccc2ncccc2c1,/,/,63*,/
CC(=O)OC1=CC2=CC[C@H]3[C@@H]4CCC(=O)[C@@]4(C)CC(=O)[C@]3(S)[C@]2(C)CC1,/,/,35,/
CCCOC(=O)[C@H]1[C@@H](C(=O)O)[C@H]2CC[C@@H]1O2,/,/,-4,/
Cn1c(=O)c2[nH]cnc2n(C)c1=O.[CH2-][C@H](Cc1cccc2cc(C(=O)O)c(=O)oc12)OC.[Hg].[OH-],/,/,68*,/
C[C@@H]1[C@H]2C=C[C@@H]1[C@H](c1c3ccc(=O)c(O)c-3oc3c(O)c(O)ccc13)[C@@H]2C(=O)O,/,/,102*,/
COc1cc2c3cc1Oc1c(O)c(OC)cc4c1[C@@H](Cc1ccc(cc1)Oc1cc(ccc1O)C[C@@H]3N(C)CC2)N(C)CC4,/,/,59*,/
COC(=O)C[C@]1(C(=O)OC)CN(C#N)N(c2ccc(Cl)cc2)C12c1ccccc1-c1ccccc12,7,-8,72*[fluorescence artefact?],0
O=C(O)C[C@@H]1NCc2cc3ccccc3nc21,/,/,51*,/
Cc1ccc(CN2C(=O)NC(=O)C3(Cc4c(nc5ccccn5c4=O)N4CCCCCC43)C2=O)cc1 (stereo not drawn),4,8.8*,-10,-35
CC12CCC(=O)C=C1CCC1C2CCC2(C)C(O)CCC12 (stereo not drawn),-2,-1,-5,2
O=S(=O)(Nc1nccs1)c1ccc([As](=O)(O)O)cc1,/,/,102*,/
C[C@@]12CC[C@@H]3[C@H](CCC4=CC(=O)CC[C@H]43)[C@H]1CC[C@H]2OC1(O)C(=O)c2ccccc2C1=O,/,/,54*,/
O=C(Nc1cccc(Cl)c1)c1c(O)c2c(n(Cc3ccccc3)c1=O)CCCC2,/,5.6*,/,/
COc1ccc(C)cc1NC(=O)c1c(C)nn(Cc2ccccc2)c1Cl,/,4.8*,/,/

# Source: PubChem
